The results in this text go back to PubChem BioAssay (NCI).

About 83,000 compounds went through this panel and 20% of them were active in at least one assay; those are over-represented in the sample as a whole.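 Each cell line was grown in a 96-well plate and treated with one concentration of compound for 48 hours. Values below 10 were considered active.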 Values without a mark were called inactive. Calls of active or inactive are those of the source.

Holding throughout (test): NCI-60 one-dose screen, 48 h (100 = growth as untreated, 0 = no growth, -100 = all killed)
Holding throughout (details): 10 µM unless noted

Test [1] concerns NCI-H23 lung.
Test [2] deals with NCI-H226 lung.
For test [3], the system named is NCI-H322M lung.
In test [4] the test system is HOP-62 NSCLC.
Test [5] relates to NCI-H460 lung.
Test [6] concerns HOP-92 NSCLC.
In test [7] the test system is NCI-H522 lung.
Test [8] relates to A549/ATCC NSCLC.
In test [9] the test system is 786-0 renal.
In test [10] the test system is COLO 205 colon.

Regarding `CCCCCCCCCCCCCCCCCC1=NC(C)(C)CN1CC(C)O` (stereo not given), the growth is 84.8% in test [1]; 102% in [2]; 71.4% in [3]; 85.2% in [4]; 4.24% (active) in test [5]; 43.6% in test [6]. Also, the growth in test [7] is 25.8%; in test [8] it was 19.1%; in test [9], 83.9%; in test [10] it was 34%.

As for `Cn1c(=O)c2[nH]c(SCC(=O)Nc3ccc(C(=O)/C=C/c4ccccc4Cl)cc3)nc2n(C)c1=O`, the growth in test [1] was 98.1%; in test [2], 93.1%; in test [3] it was 97.6%; in test [4], 90.4%; in test [5], 102%; in [6] it was 65%. Besides, the growth is 94.3% in [7], 86.7% in test [8], 88.3% in test [9] and 117% in test [10].

With `COc1ccc(/C=C/c2ccc3ccccc3n2)c(OC)c1`, the growth in [1] is 74.3%; in test [2], 86.1%; in test [3] it was 75.4%; in [4] it was 74.4%; in test [5] it was 75.5%; in test [6], 46.8%. For the same molecule, the growth in test [7] was 72.5%; in test [8], 79.6%; in test [9], 96.1%; in test [10], 85.9%.

Take `Cn1cc(-c2nn3cc(-c4cccs4)nc3s2)c2cc(F)ccc21`: the growth in test [1] was 58%; in test [2], 67%; in test [3], 50.1%; in [4], 28.4%; in [5], 8.02% (active); in test [6], 39.6%. Also, the growth in [7] was 5.4% (active); in test [8], 37.7%; in [9], 49.2%; in [10], 22%.

For the molecule `O=C1/C(=C2\SC(=S)N(C3CC3)C2=O)SC(=S)N1C1CC1`, the growth in [1] was 96.7%; in test [2] it was 95.5%; in test [3], 95.6%; in [4], 99.3%; in test [5] it was 103%; in test [6] it was 98.9%. Also, the growth in test [7] was 91.9%; in test [8], 98.1%; in test [9], 98.6%; in [10], 117%.

On to `O=C(/C=C/c1ccccc1)c1ccc(Nc2nc(Nc3ccc(F)cc3)nc(Nc3ccc(Cl)cc3)n2)cc1`, for which the growth was 83.9% in test [1]; 96.1% in test [2]; 94.5% in [3]; 102% in [4]; 82.1% in test [5]; 48.1% in [6]. Further, the growth in test [7] is 87.6%; in test [8] it was 112%; in test [9], 86.8%; in test [10] it was 70.6%.

In the case of `CN(CCC(=O)c1ccccc1)CCC(=O)c1ccccc1`, the growth in test [1] is 91.5%; in test [2], 97.4%; in test [3], 96.4%; in test [4], 100%; in test [5] it was 97.9%; in [6] it was 72.6%. The growth in test [7] is -87.7% (active); in test [8], 97.7%; in test [9], 65.4%; in test [10], 89.3%.

With `CCCCNc1nnc2n(Cc3ccccc3)c(=O)c3c4c(sc3n12)CCCC4`, the growth is 45.5% in test [1]; 50.8% in test [2]; 69.2% in test [3]; 44.5% in test [4]; 22.7% in test [5]; 53.2% in test [6]. Further, the growth in test [7] is 33.2%; in test [8], 37.8%; in [9], 47.6%; in test [10], 61.1%.

For `COc1ccc(C(=O)/C=C/c2ccc(N3CCCCC3)cc2)cc1OC`, the growth in [1] is 92.5%; in test [2], 72.7%; in test [3], 91.5%; in [4], 98.3%; in [5], 97.9%; in [6] it was 69.9%. Also, the growth in test [7] was 84.4%; in test [8], 90%; in test [9], 103%; in [10], 100%.

As to `CCCCCN(CCCCC)CC(O)c1cc(C)c2ccc3cc(C(C)C)ccc3c2c1` (stereo not given), the growth in test [1] was -52.1% (active); in [2], 78.9%; in test [3], 76.7%; in test [4], 20%; in [5], 6.03% (active); in test [6], -43.6% (active). Also, the growth is -62.4% (active) in [7], 3.86% (active) in test [8], -80.5% (active) in [9] and -14.9% (active) in [10].

Regarding `CC1C(/C=N/NC(N)=S)C(C#N)(C#N)C1(C#N)C#N` (stereo not given), the growth in test [1] is 101%; in test [2], 101%; in [3], 102%; in test [4], 105%; in [5], 99.8%; in test [6] it was 92.9%. Besides, the growth was 99.4% in test [7], 100% in test [8], 104% in test [9] and 115% in test [10].

For the molecule `CCN1CCN(c2cc(C)nc(N(CCNc3ccnc4cc(Cl)ccc34)Cc3ccc4c(c3)OCO4)n2)CC1`, the growth in [1] is 13.6%; in test [2], 47.7%; in test [3], 28.3%; in test [4], -14.3% (active); in [5] it was 8.38% (active); in test [6], 44.6%. In addition, the growth was -81.7% (active) in test [7], 2.91% (active) in test [8], -76.8% (active) in test [9] and -89.5% (active) in [10].

`NC1=Nc2cc(OCCCCN3Cc4ccccc4C3)c(OCC3CC3)cc2C12CCCC2`: the growth in [1] was 66.9%; in test [2], 37.7%; in test [3] it was 75.7%; in test [4], 73.2%; in [5], 23.2%; in test [6] it was 29.4%. Besides, the growth in test [7] was 67.3%; in test [8] it was 67.5%; in test [9] it was 56.2%; in test [10], -74.5% (active).

Take `Cc1ccc(C)c2c(C)c(C(=O)Nc3cccc(-n4cccn4)c3)oc12`: the growth was 73.1% [50 µM] in [1]; 62.1% [50 µM] in test [2]; 86.5% [50 µM] in test [3]; 99.4% [50 µM] in test [4]; 56.4% [50 µM] in test [5]; 90.8% [50 µM] in test [6]. Moreover, the growth in test [7] is 32% [50 µM]; in test [8] it was 58.4% [50 µM]; in [9], 82.2% [50 µM]; in test [10], 62.8% [50 µM].

As to `CN1CCN(C(=O)C(C)(C)c2ccc(C(=O)Nc3cn4cc(-c5ccncc5)ccc4n3)cc2)CC1`, the growth in [1] was 10.1%; in test [2], 9.69% (active); in test [3], 17%; in test [4] it was 4.05% (active); in [5], 10.8%; in test [6], 3.02% (active). In addition, the growth in test [7] is -1.24% (active); in [8] it was 10.2%; in test [9] it was -19.9% (active); in test [10], 2.48% (active).

Take `CN1CCN(CCCOc2cccc3nc(Nc4ccc(F)c(F)c4)ccc23)CC1`: the growth in [1] was 36%; in test [2] it was 56.2%; in test [3], -13.6% (active); in [4], 5.44% (active); in test [5] it was -26% (active); in [6], 0.0965% (active). Besides, the growth in test [7] is -58.6% (active); in [8], 3.54% (active); in test [9], -12.3% (active); in test [10] it was -82.1% (active).

For the molecule `COc1cc(OC)cc(-c2ccc(-c3ccc(C(=N)N)o3)o2)c1`, the growth in [1] is 76.6%; in [2], 84.8%; in [3], 71.2%; in test [4] it was 81.4%; in [5], 6.91% (active); in test [6], 69.2%. Moreover, the growth in test [7] was 57.6%; in [8] it was 47.1%; in test [9], 69%; in test [10] it was -61.5% (active).

For `C=C1C(=O)O[C@H]2[C@H]1CC/C(COC(=O)/C=C\C(=O)NCc1ccc(Cn3c(=O)sn(CCCCC)c3=O)cc1)=C\CC[C@@]1(C)O[C@@H]21`, the growth is 87.4% in test [1]; 104% in [2]; 101% in test [3]; 104% in test [4]; 97.8% in test [5]; 89.7% in test [6]. Further, the growth in [7] is -7.84% (active); in test [8], 97.5%; in test [9] it was 62.8%; in test [10] it was 19.3%.

As to `CS(=O)(=O)c1nnc(-c2ccccc2)s1`, the growth was 99.4% in test [1]; 113% in test [2]; 111% in test [3]; 85.5% in [4]; 111% in test [5]; 103% in test [6]. Also, the growth in test [7] was 11.6%; in [8], 87.1%; in test [9], 88.7%; in test [10], 77.3%.

For `CCOC(=O)/C=C1\S/C(=N\Nc2cc(=O)[nH]c3ccccc23)N(c2ccccc2)C1=O`, the growth in test [1] was 97.9%; in test [2], 95.4%; in test [3], 101%; in [4] it was 92.1%; in [5], 107%; in test [6], 88.8%. Further, the growth in test [7] was 96.7%; in test [8], 103%; in [9], 101%; in test [10], 106%.

`CC/C=C\CCC/C=C1/C(=O)C=C[C@@H]1C/C=C\CCCC(=O)OC`: the growth in test [1] was 34.9%; in test [2] it was 77%; in [3] it was 101%; in [4] it was 42.3%; in [5], 52.4%; in test [6] it was 83.4%. The growth in test [7] is 11.7%; in test [8], 79%; in [9], 69.3%; in test [10], 49.7%.

Regarding `NC(=O)c1c(NC(=O)c2cccc(C(F)(F)F)c2)sc2c1CCC(=O)C2`, the growth is -2.9% (active) in [1]; 34.2% in test [2]; 61.6% in test [3]; 28.2% in test [4]; 5.67% (active) in test [5]; -45.1% (active) in test [6]. Further, the growth was -37.6% (active) in test [7], 17% in [8], 17.8% in test [9] and -51.2% (active) in test [10].

Regarding `COC(=O)c1nc(-c2ccccc2)oc1S(=O)(=O)NCC(c1ccc(Cl)cc1)N1CCOCC1` (stereo not given), the growth was 89.1% in test [1]; 90.7% in [2]; 98.3% in test [3]; 96.3% in test [4]; 87.2% in test [5]; 70.9% in [6]. Also, the growth in [7] is 23.8%; in test [8] it was 90.5%; in test [9], 51.9%; in test [10], 78.1%.

Take `C#Cc1cccc(Nc2nc(C)nc3cc(NC(=O)CCl)ccc23)c1`: the growth in test [1] was -55.6% (active); in test [2] it was -28.1% (active); in [3], -31.3% (active); in test [4] it was -84.2% (active); in test [5], -64.1% (active); in test [6], -82% (active). Also, the growth in test [7] was -77.5% (active); in [8], 5.92% (active); in test [9], -72.5% (active); in test [10], -78.6% (active).

With `C[C@@H]1O[C@@H](O[C@@H]2C[C@H](c3ccc4c(c3O)C(=O)C3=C(C4=O)[C@@]4(O)C(=O)C[C@](C)(O)C[C@@]4(O)C=C3)O[C@H](C)[C@H]2O)CC[C@@H]1O[C@H]1C[C@@H](O)[C@H](O)[C@@H](C)O1`, the growth was 100% in test [1]; 116% in test [2]; 106% in test [3]; 113% in test [4]; 105% in test [5]; 149% in test [6]. Moreover, the growth is 41.5% in [7], 95.3% in test [8], 103% in test [9] and -19.1% (active) in test [10].

As to `CC(=O)ON1CCCC(P(=O)(OCCSC(=O)C(C)(C)C)OCCSC(=O)C(C)(C)C)C1=O` (stereo not given), the growth in test [1] is 45.9%; in test [2], 33.6%; in test [3], 46.1%; in [4], 32%; in test [5] it was 16.1%; in [6], 29.4%. The growth was 28.9% in test [7], 33.5% in [8], 19.1% in test [9] and 27.5% in [10].

Regarding `O=C(O)c1ccc(-c2ccc(/C=N/Nc3nc(Nc4ccccc4)nc(N4CCCCC4)n3)o2)cc1`, the growth was 62.2% in test [1]; 92.4% in test [2]; 55.1% in test [3]; 85% in test [4]; 52.8% in test [5]; 35.1% in test [6]. In addition, the growth is 43% in [7], 63.5% in test [8], 61.5% in [9] and 83.2% in test [10].
